Data as given in PubChem BioAssay (NCATS).
Results filed as inconclusive are left out. Values without a mark were called inactive. Activity calls are given as the source filed them. The call rests on the fitted dose curve; in most records, active means well fitted cell-killing curve with a large enough effect; inconclusive means small, poorly fitted or top-dose-only effect, or effect the other way; inactive means no such curve, though single readings can be large or run the other way.

Assay: Viability qHTS for spleen associated tyrosine kinase inhibitor (SYKi) drug resistant MV4-11 cells (AID 1963824); further: nearly all actives have a fitted effect of over 35% in size
Conditions: SYKi-resistant MV4-11 viability, CellTiter-Glo, 72 h; series mostly up to 45 µM; viability, % of control: at the top concentration
Procedure, shortened: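 SYK inhibitor-resistant MV4-11 AML cells, 500 per well, added to predispensed compounds and incubated 72 hr at 37 C, 5% CO2. Viability measured by CellTiter-Glo luminescence after 10 min at room temperature.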
Potency means the concentration at half of the fitted maximal effect.

Structure (SMILES) | viability, % of control | Potency
CC1(C)CCC2(C(=O)OC3OC(CO)C(O)C(O)C3O)CCC3(C)C(=CCC4C5(C)CCC(OC6OC(C(=O)O)C(OC7OC(CO)C(O)C(O)C7O)C(OC7OC(CO)C(O)C(O)C7O)C6O)C(C)(C)C5CCC43C)C2C1 (stereo not given) | 109% [at 9.25 µM] | –
C/C(=C\CO)CC/C=C(\C)C(=O)O[C@H]1[C@H](OC2OC=C(C(=O)O)C3CCC(C)(O)C23)O[C@H](CO)[C@@H](O)[C@@H]1O (stereo not given in full) | 80.6% [at 17.3 µM] | –
C[C@@H]1CC[C@]2(C(=O)O[C@@H]3O[C@H](CO)[C@@H](O)[C@H](O)[C@H]3O)CC[C@]3(C)C(=CCC4[C@@]5(C)C[C@@H](O)[C@H](O)[C@@](C)(C(=O)O[C@H]6[C@H](O)C[C@@]7(C)C(CC[C@]8(C)C7CC=C7[C@H]9[C@](C(=O)O[C@@H]%10O[C@H](CO)[C@@H](O)[C@H](O)[C@H]%10O)(CC[C@@H](C)[C@@]9(C)O)CC[C@]78C)[C@@]6(CO)C(=O)O)C5CC[C@]43C)[C@@H]2[C@]1(C)O (stereo not given in full) | 103% [at 9.25 µM] | –
C=CC(C)(O)CC/C=C(\C)C(=O)O[C@@H]1[C@@H](O)[C@H](OC(C)(C=C)CC/C=C(\C)C(=O)O[C@@H]2O[C@H](CO)[C@@H](O)[C@H](O)[C@H]2O)O[C@H](CO)[C@H]1OC(=O)/C(C)=C/CCC(C)(O)C=C (stereo not given in full) | 77.6% [at 9.25 µM] | –
CCCc1c(C(C)C)nc(C(C)C)c([C@@H](C)O)c1-c1ccc(F)cc1O | – | 8.2 µM (active)
O=C(/C=C/c1ccc2ccccc2n1)c1ccncc1 | – | 1.64 µM (active)
C=CC(=O)N1CCCN(c2cc(NCCC(=O)O)nc(-c3ccccn3)n2)CC1 | 101% | –
COc1cc(/C=C/C(=O)OC(C)(C)C(OC2OC(CO)C(O)C(O)C2O)C(=O)OCc2ccc(OC3OC(CO)C(O)C(O)C3O)cc2)ccc1O (stereo not given) | 70.4% [at 17.3 µM] | –
C/C=C/C=C/[C@@H]1O[C@](O)([C@H](CC)C(=O)NC/C=C/C=C(\C)[C@@H](OC)[C@@H](C)C2OC(/C=C/C=C/C=C(\C)C(=O)c3c(O)cc[nH]c3=O)[C@H](O)[C@@H]2O)[C@H](O)[C@H](O)C1(C)C (stereo not given in full) | – | 0.243 µM (active)
CC1(C)CC[C@]2(C(=O)O[C@@H]3O[C@H](CO)[C@@H](O)[C@H](O)[C@H]3O)CC[C@]3(C)C(=CCC4[C@@]5(C)C[C@@H](O)[C@H](O)[C@](C)(C=O)C5CC[C@]43C)[C@@H]2[C@@H]1O (stereo not given in full) | 98.3% [at 17.3 µM] | –
CC(CCc1ccccn1)(CCc1ccccn1)C(=O)c1ccccc1 | 96.6% | –
C[C@@H]1O[C@@H](O[C@H]2[C@H](Oc3cc(O)c(C(=O)CCc4ccc(O)cc4)c(O)c3)O[C@H](CO)[C@@H](O)[C@@H]2O)[C@H](O)[C@H](O)[C@H]1O | 101% | –
C=CC1(C)C=C2C(=O)CC3C(C)(C)CCCC3(C(=O)O)C2(O)CC1 (stereo not given) | 66.7% | –
O=C1C(Cc2ccc(O)cc2)N2C(=O)CCN(C(=O)NCc3ccccc3)C2CN1Cc1cccc2ccccc12 (stereo not given) | – | 1.84 µM (active)
CC(=O)N[C@@H](CC(C)C)C(=O)N[C@@H](CCC(=O)O)C(=O)N[C@@H](CCC(=O)O)C(=O)N[C@@H](CC(=O)O)C(=O)Nc1ccc2c(C(F)(F)F)cc(=O)oc2c1 | 107% | –
CCC(C)CC(=O)OC1C(=O)C(CO)=CC(O)C1C(C)C (stereo not given) | – | 2.59 µM (active)
COC(=O)C[C@@H]1C(C(=O)O)=CO[C@@H](O[C@@H]2O[C@H](CO)[C@@H](O)[C@H](O)[C@H]2O)/C1=C\COC(=O)/C=C\c1ccccc1 | 60.6% [at 17.3 µM] | –
CCOc1ccc(CCNC(=O)c2cc3sc(Cl)cc3n2C)cc1OCC | – | 1.64 µM (active)
C/C(=C\CC[C@@H](C)[C@H]1CC(O)[C@@]2(C)C3CC[C@H]4C(C)(C)[C@@H](OC5OCC(O)C(O)C5OC5OC(CO)C(O)C(O)C5O)CC[C@@]45C[C@@]35CC(O)[C@]12C)C(=O)O (stereo not given in full) | 82.7% [at 17.3 µM] | –
O=C(Nc1cc(-c2ccccc2)nn1-c1ccccc1)c1ccc([N+](=O)[O-])cc1 | – | 18.4 µM (active)

Structure (SMILES) | viability, % of control | Potency
C[C@@H]1O[C@@H](O[C@H]2[C@@H]3C=CO[C@@H](O[C@@H]4O[C@H](CO)[C@@H](O)[C@H](O)[C@H]4O)[C@@H]3[C@@]3(CO)O[C@@H]23)[C@H](OC(=O)/C=C/c2ccc(O)c(O)c2)[C@H](O)[C@H]1O | 78.8% [at 17.3 µM] | –
CNC12CC3C[C@@](C)(C1)C[C@](C)(C3)C2 | 61.5% | –
Cc1cccc(/C=N/Nc2cc(N3CCOCC3)n3nc(-c4ccncc4)cc3n2)c1 | – | 0.291 µM (active)
CCN(CC)CCOc1ccc2c(c1)C(=O)c1cc(OCCN(CC)CC)ccc1-2 | – | 9.44 µM (active)
CC(=O)/C=C/C1(O)C(C)CC(O[C@@H]2O[C@H](CO)[C@@H](O)[C@H](O)[C@H]2O)CC1(C)C (stereo not given in full) | 82.8% [at 17.3 µM] | –
O=C(O[C@H]1[C@@H]2C[C@@H]3OC[C@](O)([C@@H]1Cl)[C@H]2C(O[C@@H]1O[C@H](CO)[C@@H](O)[C@H](O)[C@H]1O)O3)c1ccc(O)c(O)c1 (stereo not given in full) | 115% [at 17.3 µM] | –
CC(=O)OC[C@@]12C(=O)C[C@@H](C)[C@]3(C[C@@H](c4ccoc4)O[C@H]3OC(C)=O)[C@H]1CCC[C@]21CO1 | 63.4% [at 17.3 µM] | –
CC(C)CCNC(=O)c1ccc2c(c1)nc(Nc1n[nH]c3ccc(-c4ccccc4OC(F)(F)F)cc13)n2C1CCC(O)CC1 (stereo not given) | – | 16.4 µM (active)
COc1cccc(NC[C@@H](O)Cn2c3ccc(Br)cc3c3cc(Br)ccc32)c1 | – | 16.4 µM (active)
CC1OC(OC2C(O)C(OC3CCC4(C)C(CCC5(C)C4CC=C4C6CC(C)(COC7OC(CO)C(O)C(O)C7O)CC(O)C6(C)CCC45C)C3(C)C)OC(C(=O)O)C2O)C(O)C(O)C1OC1OCC(O)C(O)C1O (stereo not given) | 85% [at 9.25 µM] | –
COc1c(C)c(OCC(O)C(C)(C)O)cc2c1COC2=O (stereo not given) | 110% | –
CCC/C=C1\OC(=O)C2=C1CCC(O)C2O (stereo not given) | 85% | –
COc1cc2c(cc1O)CC(O)(CO)C(CO)C2c1ccc(OC2OC(CO)C(O)C(O)C2O)c(OC)c1 (stereo not given) | 78.7% [at 17.3 µM] | –
OC[C@H]1O[C@@H](n2cnc3c(NCc4ccc(O)cc4)ncnc32)[C@H](O)[C@@H]1O | – | 0.731 µM (active)
COc1ccc(C(OC2OC(CO)C(O)C(O)C2O)C(C)O)cc1 (stereo not given) | 92.3% | –
C[C@@H]1O[C@@H](O[C@H]2[C@H](O[C@H]3[C@H](O[C@H]4CC[C@@]5(C)C(CC[C@]6(C)C5CC=C5[C@@H]7CC(C)(C)C[C@@H](O)[C@]7(C)CC[C@]56C)C4(C)C)O[C@H](C(=O)O)[C@@H](O)[C@@H]3O)O[C@H](C(=O)O)[C@H](O)[C@@H]2O)[C@H](O)[C@H](O)[C@H]1O (stereo not given in full) | 89.8% [at 9.25 µM] | –
CC1=CC(=O)CC(C)(C)C1CCC(C)O[C@@H]1O[C@H](CO[C@@H]2OC[C@@H](O)[C@H](O)[C@H]2O)[C@@H](O)[C@H](O)[C@H]1O (stereo not given in full) | 75.6% [at 17.3 µM] | –
COC1CC(OC2CCC3(C)C(=CCC4C3C(OC(C)=O)C(OC(=O)/C=C/c3ccccc3)C3(C)C(C(C)O)CCC43O)C2)OC(C)C1OC1CC(OC)C(OC2OC(C)C(OC3OC(CO)C(O)C(O)C3O)C(OC)C2O)C(C)O1 (stereo not given) | 71.5% [at 9.25 µM] | –
O=C(NNc1nc2cc(F)ccc2n2cccc12)c1cnccn1 | – | 0.731 µM (active)
CC(=O)N[C@H]1[C@H](O[C@H]2CC[C@@]3(C)C(CC[C@]4(C)C3CC=C3C5CC(C)(C)CC[C@]5(C(=O)O)[C@H](O)C[C@]34C)C2(C)C)O[C@H](CO[C@@H]2OC[C@H](O)[C@H](O)[C@H]2O[C@@H]2OC[C@@H](O)[C@H](O)[C@H]2O)[C@@H](O)[C@@H]1O (stereo not given in full) | 113% [at 9.25 µM] | –
